# High-throughput results as filed in PubChem.
# D3 antag = antagonists of human D3 dopamine receptor; D3R cells, DiscoveRx beta-arrestin luminescence, antagonist mode; active compounds read low; 2.5% of 360,000 active; AID 652054; max response, negative = inhibition, %; P35462; in the data active means max response below about -50%; further: on the % scale 0 is the no-effect control and ±100 the full control effect
# Target sequence (P35462 whole entry, looked up): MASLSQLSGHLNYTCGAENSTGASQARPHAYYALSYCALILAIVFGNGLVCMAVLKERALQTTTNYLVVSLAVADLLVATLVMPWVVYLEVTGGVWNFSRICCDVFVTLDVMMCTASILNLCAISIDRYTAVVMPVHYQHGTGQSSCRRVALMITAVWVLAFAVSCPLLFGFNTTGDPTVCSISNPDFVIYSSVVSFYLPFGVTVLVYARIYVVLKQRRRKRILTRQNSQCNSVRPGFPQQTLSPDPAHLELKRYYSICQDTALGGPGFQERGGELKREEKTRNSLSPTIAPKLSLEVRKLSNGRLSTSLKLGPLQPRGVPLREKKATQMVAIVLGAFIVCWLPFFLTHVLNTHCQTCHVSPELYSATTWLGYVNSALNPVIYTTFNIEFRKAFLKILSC
#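 Cells plated overnight at 1500 cells/well, then exposed to library compounds with dopamine controls for 90 minutes at 37 degrees C. DiscoveRx reagent added for 30–60 minutes at room temperature; luminescence read, quantitative HTS format.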
# B2AR arrestin = recruits beta-arrestin to the human beta2-adrenergic receptor; beta-arrestin recruitment to beta2AR, cell-based reporter; Potency, µM (doses to about 46.1 µM), inactives show at the highest dose activation, hits mostly activators; 0.02% of 330,000 active; AID 492947; active means well fitted activation curve with a large enough effect;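 further: potency means the concentration at half of the fitted maximal effect; 0% = DMSO controls and full agonism = EC100 isoproterenol or metaproterenol; nearly all actives have a fitted effect of over 65% in size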
# D3 ag = agonists of human D3 dopamine receptor; max activation, %; 0.58% of 410,000 active; AID 652048; D3R DiscoveRx beta-arrestin cells, luminescence, 90 min; in the data active means max activation above about 30%; further: 0% is about no effect
#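 Agonist mode: compounds and dopamine controls were applied to plated cells for 90 min at 37 degrees C after an overnight attachment at 1500 cells/well. Luminescent read-out followed 30 - 60 minutes at room temperature with DiscoveRx detection reagent.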
# Giardia kill = kills Giardia lamblia; Giardia lamblia trophozoite viability; activity change, % at 7.66 µM, hits read low; 0.15% of 340,000 active; AID 540267; in the data active means activity change below about -80%;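 further: parasites exposed to compound for two days anaerobically before the ATP read; on the % scale 0 is the no-effect control and ±100 the full control effect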
#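 ATP-content bioluminescence gauges trophozoite survival. Cells (100/well) receive compound and incubate anaerobically for 48 hrs at 37 deg C; detection reagent follows for 15-30 min at room temperature.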
# * hit, by the source's call; u = inconclusive; x = no result given. Shown are actives, neighbours in structure and some others; about 2.8% of the full set was active somewhere.
SMILES,D3 antag,B2AR arrestin,D3 ag,Giardia kill
Cc1cccc(-n2[nH]c3c4c(ccc3c2=O)C(=O)c2ccccc2C4=O)c1,-64.1*,3.6%,-5.1,-29.2
O=C(Nc1cccc(F)c1)c1ccc2c(c1)N(Cc1ccccc1)C(=O)c1ccccc1S2(=O)=O,x,x,-4.7,x
Cc1ccc(C)c(N(C)C(=O)Cc2c(C(=O)O)[nH]c3ccc(Cl)cc23)c1,x,x,0.7,x
COc1ccc(NC(=O)CN2CCN(c3ccc(C)cc3C)CC2)cc1,15.3,-0.5%,-3.8,-12.8
CC(Oc1ccc(Br)cc1)C(=O)NC1CCN(Cc2ccccc2)CC1 (stereo not drawn),-74.6*,-0.9%,-31.8,-14.8
Cc1cc(C)c2c(n1)SCCN2C(=O)Nc1ccc(C(=O)Nc2ccc(C(C)C)cc2)cc1,x,x,2.8,x
c1ccc(OCCN2CCN(Cc3nc(-c4ccc5c(c4)OCO5)no3)CC2)cc1,u,-0.3%,72.5*,11.9
O=C(NCCc1ccccc1Cl)c1ccc2c(=O)n(-c3ccccc3)c(=O)[nH]c2c1,x,x,9.9,x
COc1ccc(C)cc1S(=O)(=O)Nc1cccc(-c2ccc(N3CCCC3)nn2)c1,x,x,6.2,x
COc1ccc(-c2nc(NCCCN(C)C)c3ccccc3n2)cc1,-0.8,0.0%,4.4,-99.0*
CCCCCCCCNCCS(=O)(=O)NC1CCCCC1,-90.9*,x,-37.1,-2.7
O=C(NC1CC(=O)N(c2ccc(F)cc2)C1)C1CCCC1 (stereo not drawn),x,x,-5.3,x
CCCCN(C)CCNC(=O)c1cc2c(-c3ccccc3F)nn(C)c2s1,-94.8*,-1.0%,-38.3,5.1
C/C1=C2N=C(/C=C3N=C(/C(C)=C4\[N-]C(C(CC(N)=O)C4(C)CCC(=O)NCC(C)OP(=O)([O-])OC4C(CO)OC(n5cnc6cc(C)c(C)cc65)C4O)C4(C)N=C1C(CCC(N)=O)C4(C)CC(N)=O)C(CCC(N)=O)C\3(C)C)C(CCC(N)=O)C/2(C)CC(N)=O.[CH3-].[Co+3] (stereo not drawn),x,x,-6.4,x
CCc1cccc(NC(=O)Cn2c(=O)n(-c3ccccc3C)c(=O)c3c2c2cc(C)ccc2n3C)c1,x,x,2.1,x
Cc1ccc(OCC(=O)c2cc(C)n(-c3ccccc3)c2C)c([N+](=O)[O-])n1,8.8,-0.3%,4.9,-102.4*
CCC(C(=O)Nc1ccccc1C(=O)OC)n1nc(C)c2c(C)n(-c3ccc(C)cc3)nc2c1=O (stereo not drawn),x,x,9.2,x
COc1ccc(-c2nc3ccc(NC(=O)COC(C)=O)cc3c(=O)n2Cc2ccccc2)cc1COc1ccc(NC(C)=O)cc1,x,x,x,-17.0
Cc1cc(C)cc(-n2nnc(-c3nc(-c4ccc5c(c4)OCO5)no3)c2C)c1,x,x,8.6,x
COC(=O)c1c(NC(=O)c2nc(SCc3ccccc3C)ncc2Cl)sc2c1CCCC2,x,x,-10.1,x
CCOc1ccc(CN(C(=O)c2nc(SC)ncc2Cl)C2CCS(=O)(=O)C2)cc1 (stereo not drawn),x,x,-4.7,x
CCc1ccc(N2CSC3=C(C#N)C(c4cccs4)CC(=O)N3C2)cc1 (stereo not drawn),-60.8*,0.3%,3.4,-8.0
COc1cc(NC(=O)c2cc3cccc(OC)c3o2)cc(C(=O)Nc2cccc(C(F)(F)F)c2)c1,133.3,0.0%,46.4*,-10.4
CCOC(=O)c1c(/N=C/c2cc(C)ccc2O)sc2c1CCN(C)C2,-54.0*,0.2%,-34.8,4.5
Cc1c(OCC(=O)N[C@@H](Cc2ccccc2)C(=O)O)ccc2c3c(c(=O)oc12)CCC3,44.4,-0.7%,-9.1,-23.0
SMILES,D3 antag,B2AR arrestin,D3 ag,Giardia kill
COc1ccc(C2C(C(=O)c3ccc(C)o3)=C(O)C(=O)N2c2cc(C)on2)cc1OC (stereo not drawn),19.0,-0.6%,-6.3,-13.4
Cn1c(O)c(C2=c3ccccc3=NC2=O)sc1=Nc1ccc(Cl)cc1,-63.0*,-0.7%,-1.3,3.1
Cc1ccc(C(=O)C2CCN(CC(=O)Nc3ccc(N(C)C)cc3)CC2)cc1,-81.9*,-0.5%,-63.2,18.1
Cc1ccc(NC(=O)CSCc2cnn(-c3ccccc3)c2-n2cccc2)c(Cl)c1,x,x,70.3*,x
Clc1ncnc2scc(-c3ccc(Br)cc3)c12,-54.1*,0.1%,-12.1,u
C=CCn1c(SCC(=O)Nc2ccc3c(c2)OCO3)nnc1-c1cc(Br)ccc1O,-51.1*,x,-4.5,-2.2
CCCCN1CCc2c(c3ccccc3n2Cc2ccccc2)C1,-93.3*,0.4%,-21.3,26.6
Cc1ccc(C)c(OCC(=O)NNC(=O)CCN2CCN(c3ccccc3)CC2)c1,-71.4*,-0.1%,-5.8,-22.2
O=C(NCCc1ccccc1)C1CCN(S(=O)(=O)c2cccc3nsnc23)CC1,-20.2,-0.3%,1.2,8.6
COc1ccc(CCC(C)NCc2ccc(Cl)c(Cl)c2)cc1 (stereo not drawn),-55.2*,-0.1%,-17.4,11.9
Cc1ccc2cccc(NC(=O)c3ccc(-c4cc(Cl)ccc4Cl)o3)c2n1,x,x,-6.3,x
Cn1nnc2c(N3CCN(Cc4ccccc4)CC3)ncnc21,x,x,x,-12.2
CCC(C)C(NC(=O)OC(C)(C)C)C(=O)NC1COC2CC(n3cc(F)c(=O)[nH]c3=O)OC12 (stereo not drawn),x,x,x,-7.0
